Source: the antibiotic and cytotoxicity screens of Wong et al. (2023)
Screen size: about 39,000 compounds; about 3,300 (8.5%) were called active. This is one part of a sample in which actives are shown more often than they occur.

The molecules below were run on HepG2 (assay: cytotoxicity call (relative viability < 0.9)). Conditions: 10 µM.
For `O=C(O)c1ccccc1Nc1cccc(C(F)(F)F)c1`, the cytotoxicity call was “inactive”.
`C[C@@H]1CN([C@H](C)CO)C(=O)c2cccc(NC(=O)NC3CCCCC3)c2O[C@@H]1CN(C)Cc1ccc(C(F)(F)F)cc1` was tested, and the cytotoxicity call was “active”.
In the case of `C=CCC[C@@H](Cc1ccc(F)cc1)C(=O)O[C@H](CNC(=O)[C@H](CC=C)CC(=O)N(CCO)Cc1ccccc1)c1ccccc1`, the cytotoxicity call is reported as “inactive”.
`COc1ccc(NC(=O)Nc2ccc3c(c2)[C@H]2C[C@H](CC(=O)NCC(F)(F)F)O[C@H](CO)[C@H]2O3)cc1` was tested, and the cytotoxicity call was “inactive”.
`COc1ccccc1S(=O)(=O)N(C)C[C@H]1Oc2ncc(Br)cc2C(=O)N([C@@H](C)CO)C[C@H]1C` was tested, and the cytotoxicity call was “inactive”.
With `CCCC#Cc1ccc2c(c1)O[C@@H](CN(C)S(=O)(=O)c1cccc(F)c1)[C@@H](C)CN([C@@H](C)CO)S2(=O)=O` the cytotoxicity call was “inactive”.
`C[C@@H]1CN([C@H](C)CO)C(=O)c2cc(NC(=O)Nc3cccc4ccccc34)ccc2O[C@H]1CN(C)C(=O)Nc1ccccc1` was tested, and the cytotoxicity call was “inactive”.
`CCC(C)C(=O)OC1CCC=C2C=CC(C)C(CCC3CC(O)CC(=O)O3)C21` (stereo unspecified) was tested, and the cytotoxicity call was “active”.
`Cc1cc2nc3c(=O)[nH]c(=O)nc-3n(C[C@H](O)[C@H](O)[C@H](O)COP(=O)(O)O)c2cc1C` was tested, and the cytotoxicity call was “inactive”.
In the case of `CCN(CCO)CCCC(C)Nc1ccnc2cc(Cl)ccc12.O=S(=O)(O)O` (stereo unspecified), the cytotoxicity call is reported as “active”.
With `C[C@@H]1CCCCO[C@H](CN(C)C(=O)C2CCCCC2)[C@@H](C)CN([C@H](C)CO)C(=O)c2cc(NC(=O)c3ccccc3)ccc2O1` the cytotoxicity call was “inactive”.
With `CCCCC(=O)OC1(C(=O)CO)C(C)CC2C3CCC4=CC(=O)C=CC4(C)C3(F)C(O)CC21C` (stereo unspecified) the cytotoxicity call was “inactive”.
With `Cc1ccc[nH]c1=O` the cytotoxicity call was “inactive”.
With `CO[C@H](CN(C)S(=O)(=O)c1cccc(Cl)c1)[C@@H](C)CN([C@@H](C)CO)S(=O)(=O)c1ccc(Cl)cc1` the cytotoxicity call was “inactive”.
In the case of `Brc1ccc(CSc2c[nH]c3ccccc23)cc1`, the cytotoxicity call is reported as “active”.
For `COc1ccc(NC(=O)Nc2ccc3c(c2)C(=O)N([C@H](C)CO)C[C@H](C)[C@@H](CN(C)CC2CCCCC2)OCCCC[C@@H](C)O3)cc1`, the cytotoxicity call was “inactive”.
For `CCC(=O)N[C@H]1CC[C@@H](CC(=O)OC)O[C@@H]1CO`, the cytotoxicity call was “inactive”.
With `COc1ccc(CNC(=O)C[C@H]2C[C@H]3c4cc(NC(=O)NC5CCCC5)ccc4O[C@H]3[C@H](CO)O2)cc1` the cytotoxicity call was “inactive”.
For `C[C@H]1CN([C@@H](C)CO)C(=O)c2cccc(NS(=O)(=O)c3ccc(F)cc3)c2O[C@@H]1CN(C)CC1CC1`, the cytotoxicity call was “inactive”.
With `C[C@H](CO)N1C[C@H](C)[C@H](CN(C)Cc2ccccc2)Oc2ncc(-c3cccc(C(F)(F)F)c3)cc2C1=O` the cytotoxicity call was “inactive”.
For `O=C(CNCCO)Nc1ccc(F)c(Cl)c1`, the cytotoxicity call was “inactive”.
In the case of `CO[C@@H]1CN(C)C(=O)c2cc(NC(=O)Nc3cccc(Cl)c3)ccc2OC[C@@H](C)N(C(=O)Nc2c(C)noc2C)C[C@@H]1C`, the cytotoxicity call is reported as “inactive”.
With `Clc1ccc(-c2onc3cc(-c4ccccc4)ccc23)cc1` the cytotoxicity call was “active”.
With `Cc1ccc(S(=O)(=O)N2C[C@H](O)COC[C@H]3O[C@H](CC(=O)N4CCc5ccccc5C4)CC[C@@H]32)cc1` the cytotoxicity call was “inactive”.
For `CN1CCN(C(=O)C[C@H]2CC[C@@H]3[C@@H](COc4ccc(NC(=O)c5cccs5)cc4C(=O)N3C)O2)CC1`, the cytotoxicity call was “inactive”.
In the case of `O=C(NC1(c2ccccc2)CC1)c1c(CN2CCC(N3CCCCC3)CC2)c(-c2cccc(C(F)(F)F)c2)nc2cc(Br)ccc12`, the cytotoxicity call is reported as “active”.
